The record followed here is PubChem BioAssay (EPA / NIEHS).

Values joined by “and” are separate entries in the source; they are usually repeats but may differ in a detail not shown here. Equal entries are not always repeated. Where a structure was tested more than once in an assay, its records may differ in their call. Active and inactive are the calls of the source. The calls were made as follows: active = hit-call score of the fitted dose curve at least 0.9, where 1 is the maximum; inactive = score below 0.9.

Read-out in the experiment: Vascular cell adhesion molecule 1 (VCAM1), VCAM1 (gene 7412)
The experiment can be described thus: BSK_LPS_VCAM1: BioMAP Diversity Plus: LPS Assay for Vascular cell adhesion molecule 1 (VCAM1) Biomarker Activity (AID 2283086). As to conditions: primary human HUVEC with PBMC; actives raise or lower the signal. Here is the method:
BSK_LPS is a cell-based, multiplexed-readout assay that uses umbilical vein endothelium and peripheral blood mononuclear cells, a human vascular primary cell co-culture, with measurements taken at 24 hours after chemical dosing in a 96-well plate.BSK_LPS_VCAM1 is an assay component measured in the BSK_LPS assay. It measures VCAM-1 antibody related to regulation of gene expression using ELISA technology.Data from the assay component BSK_LPS_VCAM1 was analyzed into 1 assay endpoint. This assay endpoint, BSK_LPS_VCAM1, was analyzed with bidirectional fitting relative to DMSO as the negative control and baseline of activity. Using a type of binding reporter, gain or loss-of-signal activity can be used to understand changes in the signaling as they relate to the gene VCAM1. Furthermore, this assay endpoint can be referred to as a primary readout, because this assay has produced multiple assay endpoints where this one serves a signaling function. To generalize the intended target to other relatable targets, this assay endpoint is annotated to the cell adhesion molecules intended target family, where the subfamily is Immunoglobulin CAM.
The levels of cell surface (or secreted, indicated by the prefix "s") biomarker endpoints were measured by ELISA. Overt cytotoxicity to cells in confluent adherent cultures (all systems other than the BT system) was assessed by measuring total protein levels using sulforhodamine B (SRB) staining in parallel cultures at the time of biomarker measurements, indicated as SRB endpoints. For proliferation assays for adherent cell types, individual cell types are cultured at sub-confluence and relative cell numbers quantified by SRB staining at time points optimized for each system (48 h: 3C and CASM3C systems; 72 h: BT and HDF3CGF systems; 96 h: SAg system). SRB was performed by staining cells with 0.1% SRB after fixation with 10% TCA and reading wells at 560 nm.Viability and proliferation of PBMC (T cells) was quantified by Alamar Blue reduction for the SAg and BT systems. For PBMC viability (referred to as PBMC Cytotoxicity within the assay endpoint names), cells were plated (75,000/well in a 96-well plate) and then chemical samples added for 1 h before addition of activators, SEB and TSST-1 (20 ng/mL final concentration each). Cells were incubated for 90 h. Then, Alamar Blue (20 uL/well) (Invitrogen, Cat DAL1100) was added for 6 h, and the plates were read with a fluorescence microplate reader at 546/580 nm (excitation/emission). For PBMC proliferation, cells were plated and activated as above but incubated for only 16 h prior to addition of Alamar Blue. Plates were read after 6 h.
Take `COc1ccc([N+](=O)[O-])cc1N`: the result was inactive.

Regarding `CCCCCCCCCCCCN1CCCC1=O`, the AC50 (commonly the concentration giving half of the maximal activity seen) is 34.1 µM (active).

For `Cc1oc(-c2ccccc2)nc1CCOc1ccc(C[C@H](Nc2ccccc2C(=O)c2ccccc2)C(=O)O)cc1`, the concentration at half-maximal activity (AC50) is 33.1 µM (active).

Take `CCCCCCCCC(=O)O`: the result was inactive.

As for `CCCCOCCO`, the result was inactive.

For the molecule `OC1CCCCC1`, the result was inactive.

For the molecule `CCC(=C(c1ccc(O)cc1)c1ccc(OCCN(C)C)cc1)c1ccccc1`, the AC50 was 12.6 µM (active).

As to `c1ccc2c(c1)ccc1ccccc12`, the outcome was inactive.

With `Cc1cc(CCN2CCN(c3nsc4ccccc34)CC2)cc2c1NC(=O)CC2(C)C`, the half-maximal activity concentration (AC50) is 26 µM (active).

`OCCC(F)(F)C(F)(F)C(F)(F)C(F)(F)C(F)(F)C(F)(F)F`: the outcome was inactive and the AC50 is 48.9 µM (active).

Consider `OC1CCC(C2CCCCC2)CC1` (stereo not given), for which the outcome was inactive.

For the molecule `CN1CCN(c2ccccc2/C=C2\SCCN(c3ccc(Cl)c(Cl)c3)C2=O)CC1`, the AC50 is 13 µM (active).

Consider `CC[C@H](C)[C@@H](C(=O)O)n1sc2ccccc2c1=O`, for which the half-maximal activity concentration (AC50) was 26.5 µM (active).

On to `COCC(C)O` (stereo not given), for which the outcome was inactive.

`CC(C)CCCCCCOC(=O)CCCCC(=O)OCCCCCCC(C)C`: the outcome was inactive.

Turning to `CCN(CC)CCNc1ccc(CNC=O)c2sc3ccc(OC)cc3c(=O)c12`, the AC50 is 14.4 µM (active).

In the case of `CN(C)C=O`, the outcome was inactive.

For the molecule `CCCCCCCCCCCCCCCS(=O)(=O)Oc1ccccc1`, the result was inactive.

Turning to `CC1=C(/C=C/C(C)=C/C=C/C(C)=C/C(=O)O)C(C)(C)CCC1`, the AC50 is 24.3 µM (active).

For the molecule `CCCCCCCCOC(=O)CCCCCCCCC(=O)OCCCCCCCC`, the outcome was inactive.

For `CCOC(=O)CC(O)(CC(=O)OCC)C(=O)OCC`, the result was inactive.

Turning to `CC(O)CO` (stereo not given), the result was inactive.

On to `CCCCC(CC)COC(=O)CCCCC(=O)OCc1ccccc1` (stereo not given), for which the outcome was inactive.

Regarding `C[C@@H]1C[C@H]2[C@@H]3CCC4=CC(=O)C=C[C@]4(C)[C@@]3(F)[C@@H](O)C[C@]2(C)[C@@]1(O)C(=O)COP(=O)(O)O`, the result was inactive.

As for `COCC(C)OCC(C)O` (stereo not given), the result was inactive.

Consider `CC(C)(C)c1ccc(O)c(C(C)(C)C)c1`, for which the AC50 is 19.4 µM (active).

In the case of `CC(C)(C)CC(C)(C)c1ccc(O)c(-n2nc3ccccc3n2)c1`, the outcome was inactive.

For the molecule `O=C(O)c1ccccc1C(c1ccc(O)cc1)c1ccc(O)cc1`, the outcome was inactive.

Regarding `CC(=O)CC(C)(C)O`, the result was inactive.

For the molecule `CCCCC(CC)COC(=O)CCCCC(=O)OCC(CC)CCCC` (stereo not given), the outcome was inactive.

Consider `NC(=O)N1C(=O)C(C(=O)c2cc(Cl)cs2)c2cc(F)c(Cl)cc21` (stereo not given), for which the outcome was inactive.

Consider `CCC(C)(C)C1CCC(O)CC1` (stereo not given), for which the outcome was inactive.

In the case of `O=[N+]([O-])c1ccc(O)cc1`, the outcome was inactive.

For `C=C(C)C(=O)OCCC(F)(F)C(F)(F)C(F)(F)C(F)(F)C(F)(F)C(F)(F)F`, the result was inactive.

Regarding `CCc1nn(C2CCCCC2)c2cc(C3(C#N)CCC(C(=O)O)CC3)ccc12` (stereo not given), the AC50 is 2.43 µM (active).

As for `OCCC(F)(F)C(F)(F)C(F)(F)C(F)(F)C(F)(F)C(F)(F)C(F)(F)C(F)(F)F`, the concentration at half-maximal activity (AC50) was 24.3 µM (active) and 33.3 µM (active) and 18.8 µM (active).

As for `CC(=O)NC1(c2cccc(F)c2)CCN(CC[C@@]2(c3ccc(Cl)c(Cl)c3)CN(c3ccccc3)C(=O)CO2)CC1`, the AC50 is 16.6 µM (active).

With `NCC(F)(F)C(F)(F)C(F)(F)C(F)(F)C(F)(F)C(F)(F)C(F)(F)F`, the result was inactive.

`CCCCCCCCCCCCc1ccccc1S(=O)(=O)O`: the outcome was inactive.
